Whole data set: some 33,000 sequences, median “E-score (-0.5 to 0.5)” near -0.0034, cut for the highest 2% near 0.25. Shown is part of a subset that was picked to be rich in the highest values.
Biological target: T1, Yap3 (UniProt P38749)
T1 sequence: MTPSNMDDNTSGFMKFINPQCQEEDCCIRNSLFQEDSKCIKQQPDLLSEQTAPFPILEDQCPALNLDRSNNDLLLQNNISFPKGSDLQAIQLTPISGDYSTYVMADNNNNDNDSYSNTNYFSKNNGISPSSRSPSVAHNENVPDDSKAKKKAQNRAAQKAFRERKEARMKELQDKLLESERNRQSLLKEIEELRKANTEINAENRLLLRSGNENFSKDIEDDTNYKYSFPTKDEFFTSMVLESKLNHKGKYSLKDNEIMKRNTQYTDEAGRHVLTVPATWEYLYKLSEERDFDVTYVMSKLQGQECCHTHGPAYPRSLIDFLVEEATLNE
Assay: PBM E-score (8-mer binding enrichment) (E-score (-0.5 to 0.5)); higher = stronger / more preferred TF binding
Conditions: protein concentration: 100 nM; construct: GST-full length
In short: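 Universal all-10-mer Agilent arrays, fresh or stripped once, were converted to double-stranded form by primer extension. GST-tagged yeast transcription factors from PURExpress in vitro transcription/translation, full-length or DNA-binding domain only, were applied at about 100-200 nM and detected with fluorescent anti-GST. After masliner normalisation, the Universal PBM Analysis Suite scored each ungapped eight-base word together with its reverse complement by E-score.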

Row | Sequence | PBM E-score
1 | CGTCGCGA | 0.141
2 | CATTAGTC | 0.0988
3 | CACAACTG | -0.0612
4 | TCGGAAAA | 0.275
5 | AGTAAATC | 0.159
6 | AGCTCTAT | 0.0447
7 | CTGCTCCA | -0.0981
8 | GGGGGACC | -0.358
9 | ATTAAGGC | 0.0716
10 | TCCTGTCA | -0.0145
11 | GAAATATA | 0.248
12 | GTACGTAC | 0.0261
13 | CTGGGCCC | -0.273
14 | CAGTAATA | 0.307
15 | GAGTGGAC | -0.0806
16 | CATGATAA | 0.255
17 | GCATGACC | -0.158
18 | ACGTGCTC | -0.0391
19 | GATTATTA | 0.198
20 | ATGTAGTA | 0.237
21 | TCATTAAA | 0.258
22 | AAAATAAG | 0.271
23 | GTTTAAGA | -0.0881
24 | CTGTTCAA | 0.0116
25 | GTACTGAA | 0.117

Row | Sequence | PBM E-score
26 | ACATTGTC | 0.261
27 | ATACGGAA | 0.185
28 | GAAATGAA | 0.289
29 | GCTCCTTA | 0.0472
30 | CTTCTGAA | 0.0313
31 | TAGGAGAA | -0.178
32 | GACTTACC | -0.11
33 | ATCGACTA | 0.0167
34 | CAGAACTG | 0.157
35 | AGAGACGC | 0.0051
36 | ACCTCTGG | -0.158
37 | GGGTAATA | 0.0455
38 | ACAGAGGA | -0.00698
39 | AATCGACT | -0.0232
40 | TCCATGGA | 0.142
41 | ACCATATC | 0.0587
42 | AACGGATG | -0.101
43 | GAATAATC | 0.217
44 | CATATAAA | 0.183
45 | AGTAGATC | -0.0265
46 | GGTAATAC | 0.208
47 | GCGAATCA | 0.173
48 | AAGGGTGA | -0.0745
49 | GATTACTA | 0.225
50 | AAATCACC | 0.235

Row | Sequence | PBM E-score
51 | ACCTCCTC | -0.145
52 | ATATGGAC | 0.0106
53 | AATATGAG | 0.0655
54 | AATACAAA | 0.259
55 | GTTATTAA | 0.262
56 | ATTATGAA | 0.261
57 | ACCAATTG | -0.0264
58 | CCAAATAC | -0.144
59 | CCTTAGCC | -0.0133
60 | AAAAATTT | 0.145
61 | ACGGAAAT | 0.323
62 | ACAGCCAT | -0.0294
63 | CCCCAACA | -0.111
64 | CCTAAGCG | -0.033
65 | ACAAAAAG | 0.239
66 | AGAACTGC | -0.131
67 | AAATACAA | 0.197
68 | GCGTCTCC | -0.0737
69 | CTTATTAC | 0.251
70 | CATAGCAC | 0.0592
71 | TAACATAA | 0.337
72 | CAAATATA | 0.0799
73 | ATGAATGG | 0.268
74 | ATTACACA | 0.255
75 | CGTAATTA | 0.335

Row | Sequence | PBM E-score
76 | CATATATA | 0.227
77 | ATAAAGTC | 0.133
78 | AACGGAAG | 0.2
79 | ACCATAAG | -0.0758
80 | ACACTTGC | 0.0282
81 | CGAGCATC | 0.00988
82 | AAATGTGC | 0.197
83 | ACTCGAGC | 0.0632
84 | CCCGCCCC | 0.022
85 | AAAATATA | 0.19
86 | ATTAAAAG | 0.0983
87 | CTTACAAA | 0.19
88 | ACTATTTC | 0.224
89 | AGTAATCC | 0.102
90 | AGTAATAC | 0.113
91 | GCAAATTA | 0.262
92 | AAATTAAT | 0.229
93 | AAAATAGT | 0.12
94 | CTGTTTCA | 0.0525
95 | AACAACTA | 0.0618
96 | ATCCCTGA | -0.0313
97 | AGACAATG | 0.0142
98 | AAATATGA | 0.224
99 | AAGACAAG | 0.045
100 | GTTAGTGA | 0.0844

Row | Sequence | PBM E-score
101 | CGGGTGGC | -0.289
102 | AAATTAGG | 0.196
103 | GAGAAGTA | 0.0274
104 | TACTGAAA | 0.273
105 | AACACGAT | 0.0988
106 | ATACCACC | 0.086
107 | AGAAAGCA | 0.232
108 | AAGTGTTA | 0.112
109 | AGCAAACT | 0.158
110 | AATATTAT | 0.333
111 | CATTATGC | 0.0641
112 | CGTAAATC | -0.00431
113 | CTACCTAA | 0.126
114 | ATAAGAAC | 0.289
115 | ATCACGTG | 0.0436
116 | AAGCCAGC | -0.0187
117 | TATATACA | 0.226
118 | AACTTGAT | 0.15
119 | ATTTGTCA | 0.313
120 | ATAGGGTG | -0.123
121 | AAGCGCTT | 0.321
122 | GTATATAA | 0.217
123 | CTCAGCGC | -0.114
124 | TTCCCGAA | 0.115
125 | ATTGCAAA | 0.0883

Row | Sequence | PBM E-score
126 | CGTTGTGA | -0.0712
127 | ATCGACTC | -0.161
128 | ACACTAAA | 0.261
129 | GTGTCGAA | -0.0549
130 | CGTTGATC | 0.0509
131 | GGCACTAA | 0.107
132 | CATATTTA | 0.185
133 | ATATTAAC | 0.274
134 | CCAGTAAG | -0.0333
135 | GAGCCACA | -0.104
136 | ATATTTTA | 0.273
137 | AAAAATAT | 0.342
138 | TATTAATA | 0.301
139 | ACATTACG | 0.286
140 | TCCTTTCA | 0.062
141 | ACTACGTG | -0.166
142 | ATGAAAAA | 0.278
143 | AATTTTAA | 0.212
144 | CTGCACTC | 0.0431
145 | ATGGTAAT | 0.128
146 | GGCGGGGA | 0.233
147 | AAAACTAA | 0.298
148 | CCTCGCTC | 0.0543
149 | ACTTCCGG | 0.0969
150 | TGATTAAA | 0.113

Row | Sequence | PBM E-score
151 | AATAGCGA | 0.24
152 | AAGCGCTA | 0.0946
153 | GAAAATCC | 0.0305
154 | AGATGGAA | -0.0109
155 | CATAAAAA | 0.186
156 | ATAATAAA | 0.277
157 | GAGAACAC | -0.00708
158 | AATCCCCA | -0.0814
159 | ACAAAGAA | 0.257
160 | CATGGGCA | -0.0447
161 | AAGTCTCC | -0.0848
162 | GAAAACAA | 0.199
163 | AAGAATCC | -0.111
164 | ATTAAAAC | 0.236
165 | CCTTCTCG | -0.134
166 | ACAATAAA | 0.106
167 | AATTTTAG | 0.107
168 | ACCATTAA | 0.26
169 | ACCATCAC | 0.0126
170 | GCAACATA | 0.0566
171 | CCCTGGCC | -0.333
172 | TTAAAGAA | 0.19

— the supplement of paper PMC3334620
